# Laboratory results published in the supplement of paper PMC12632987.
# T1: USP38, Q8NB14
# T1 chain: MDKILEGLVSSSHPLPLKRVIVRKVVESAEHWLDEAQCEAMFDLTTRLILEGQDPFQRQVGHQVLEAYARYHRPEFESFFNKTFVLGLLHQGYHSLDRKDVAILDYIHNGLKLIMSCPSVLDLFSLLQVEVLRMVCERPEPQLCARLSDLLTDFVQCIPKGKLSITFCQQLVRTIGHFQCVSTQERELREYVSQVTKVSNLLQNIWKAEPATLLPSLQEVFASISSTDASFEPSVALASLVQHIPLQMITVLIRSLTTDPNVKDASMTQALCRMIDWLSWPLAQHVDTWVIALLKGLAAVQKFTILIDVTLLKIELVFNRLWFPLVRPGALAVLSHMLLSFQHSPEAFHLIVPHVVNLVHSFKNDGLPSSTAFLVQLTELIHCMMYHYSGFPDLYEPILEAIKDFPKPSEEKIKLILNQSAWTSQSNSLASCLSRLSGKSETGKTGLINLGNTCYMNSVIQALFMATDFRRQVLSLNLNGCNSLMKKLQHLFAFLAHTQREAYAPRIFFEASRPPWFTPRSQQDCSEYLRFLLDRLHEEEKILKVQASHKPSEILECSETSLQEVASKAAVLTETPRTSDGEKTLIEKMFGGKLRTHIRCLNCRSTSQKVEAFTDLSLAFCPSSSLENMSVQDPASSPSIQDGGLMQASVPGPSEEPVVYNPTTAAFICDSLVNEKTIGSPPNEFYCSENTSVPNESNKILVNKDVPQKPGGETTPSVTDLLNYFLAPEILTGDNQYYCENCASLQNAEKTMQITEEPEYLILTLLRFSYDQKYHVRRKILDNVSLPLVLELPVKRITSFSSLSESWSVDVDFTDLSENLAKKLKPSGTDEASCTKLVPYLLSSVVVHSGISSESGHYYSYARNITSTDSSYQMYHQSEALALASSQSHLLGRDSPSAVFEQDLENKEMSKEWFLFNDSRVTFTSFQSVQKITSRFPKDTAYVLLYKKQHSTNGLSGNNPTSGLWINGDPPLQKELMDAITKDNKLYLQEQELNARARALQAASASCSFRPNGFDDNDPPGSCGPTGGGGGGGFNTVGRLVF
# Target: T1, USP38, Q8NB14
# Assay: median log2 fold change of GCK-ALFA target abundance (FLAG IP / Myc IP barcode read proportion) (log2 ratio); each designed protein is fused to an ALFA-tag nanobody in HEK293 cells to bring the named protein to FLAG-tagged glucokinase (GCK); Myc marks an untargeted standard; higher = target protein stabilised (more abundant)
# Conditions: target protein: 3xFLAG-MCP-GCK-ALFA reporter; HEK293 landing pad (RPLP)
# Summary of the method: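 An ALFA-nanobody-fused binder library was recombined into HEK293 landing-pad cells and induced with 2 μg mL^−1 doxycycline. Cells were transfected with a plasmid expressing a FLAG-tagged target and a Myc-tagged standard. After 48 h, lysates underwent anti-FLAG and anti-Myc immunoprecipitation, and circular RNA barcodes were reverse transcribed, amplified and sequenced. Target abundance is the per-binder median log2 ratio of FLAG to Myc barcode read proportions. Barcodes needed ≥10^−7 proportion in both replicates, binders ≥3 barcodes per replicate, and a 10^−6 pseudocount was added; the two replicates were pooled.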
row,Binder,median log2 fold change
1,usp_38_diff_out_18_14_282 (protein) MEELSEALKSNLESLKKDVEEDTKRVIELLEKNKDDPERVKRIYERAERNLEGVLTYAEEVLELAEKLGDEEVKKAAEELKKEAEKAREEIKKKVEKVLA,0.237
2,usp_38_diff_out_18_14_288 (protein) SEELSEAEISALKLLREDVERDTERTIRLLERARDDPERVRRIVERRERNLAGVRAYAEEVKKEAEERGDEETVKAAEELLRAIEEARARVAAARERVLA,-0.282
3,usp_38_diff_out_18_14_306 (protein) SEELAEAERSNLESLKKDVKEYTERVIKLLEKAKDDPERVKRIYERAKRNLAGVEEYAKEVLKRAKEAGDEETVKAAEELLKTIEEARKKVEEAYEKVMK,-0.549
4,usp_38_diff_out_18_14_303 (protein) GEELAKAELENLKQLKADVKAYTERVIRLLEAARDDPERVKRIYERAQRDLAGVETYAKEVKKEAEKRGDKELVKAAEELLKEVAAARERVEAAYRAVMA,-0.327
5,usp_38_diff_out_18_14_294 (protein) SSELSEAEVSALELLKKEVREDTERTIRLLEKVKDDPERVKRIVERRQRNLAGVRAYAEEVRRRAEELGDEETVAAANELLAEIDKAEKEVEEAVKRVEA,0.136
6,usp_38_diff_out_18_14_277 (protein) SEELKEALKSNLESLKKDVEEDTKRVIELLDKRKDDPEEVKRIYERAKRNLAGVKEYAKEVLEEAEKAGDEETKKAAEELIKKAEEAEKKIEEKVKEVLA,0.312
7,usp_38_diff_out_18_14_296 (protein) SSELSEAERSVLELLKEEVKKDTERTIKLLEKVKDDPERVKRIVERAERNLAGVRAFAEEVKERAEKEGDEETVKAAEELLAEIDAARERIAAAREKVLA,-0.447
8,usp_38_diff_out_18_14_275 (protein) SSELSEALQSNLESLKKDVKEDTERVLRLLEKRKDDPEQVKRIEERARRNLEGVIKFAEEVLKLAKELGDKETQKAAEELIKLAKEARKRVEEKVKEVLA,-0.129
9,usp_38_diff_out_18_14_309 (protein) SAELAEAKKKNLEQLTTDVKEDTERVIRLLRKRRDDPEAVKRLYERAQRNLAGVRKYAEEVKKEAEKAGDKETVAAAEKLLKEVAEAEKRIEEEYARVMA,-0.138
10,usp_38_diff_out_18_14_290 (protein) SEELSKAEISALELLKKEVKENTERTIKLLEKVKDDPELVKRVMERAERNLAGVRAYAEDVKERAKERGDEETVKAAEELLKEIEEARKKLKEEYKKVMA,0.00299
11,usp_38_diff_out_18_14_307 (protein) GEELAAAQLSNLNSLKTDVEKDTERVIKLLKKAKDDPERVKRIYERAKRNLAGVRTYATEVKEEAEKAGNAELVAAANDLLATIDDAEKKIEEEYKKVMA,-0.0463
12,usp_38_diff_out_18_14_289 (protein) AEELSAAERAALELLLEEVRRDTERTIRLLRRVRDDPERVERIVERAERNLAGVRAYAEDVRARARAAGDEETVAAADRLLAEVEAARARIEEERRRVLA,-0.0195
13,usp_38_diff_out_18_14_304 (protein) SEELAAALKSNLESLTKEVKEDTERVIKLLKKRKDDPEEVKRIYERAERNLAGVEAYAKEVKAEAEKAGDAETVAAAEALLKEVKEAREKVKKAYEEVMA,0.296
14,usp_38_diff_out_18_14_302 (protein) AAELAAAKKSNLESLKKDVEEDTKRVIELLEKAKDDPERVKRIYENAKRNLAGVRKYAEEVKKEAEEAGDKETVAAAEELLKTIEEAEKKVEEAYKKVMA,0.326
15,usp_38_diff_out_18_14_285 (protein) SAELAAAEKSALEILKKDVKEFTKRVIRLLKKSKDDPERVKRIYDRAKRDLAGVEKYAQEVLKRAEKAGDKETKAAAKELLKEIEKAKEEIEKEYKEVMA,-0.615
16,usp_38_diff_out_18_14_276 (protein) SSELSEALKSNLESLKKDVKEDTERVLRLLDKRKDDPEQVKRIVERAERDLAGVREYAKEVLREAEERGDEETKKAAEELLKEADAALAKVKAKAKEVLA,0.242

row,Binder,median log2 fold change
1,usp_38_diff_out_18_14_287 (protein) SEEEAEALKSALEILRGDVDAYTERVIRLLEQAAGDPERVRRIHERARRNLAGVRAYAEEVLKRAEEAGDEETKKAAEELLRRVAEAEARIAARYAEVTA,-0.622
2,usp_38_diff_out_18_14_280 (protein) SEELSEALLSNLKSLKKDVEEYTKRVLRLLEKNKDDPERVKRIKERAERNLAGVKKYAEEVLKEAEEEGDEETLKAAKELKETAEKALAEIEKKVKEVLA,-0.87
3,usp_38_diff_out_18_14_297 (protein) SEELSEAEISNLELLKKEVEEDTERTIELLEKVKDDPERVKRIVERALRNLAGVEAYAKDVKERAEKEGNEKTVAAANELLATIEEARKRIEEKYKKVME,0.335
4,usp_38_diff_out_18_14_286 (protein) SAELAAAEKSALEILKKDVKEDTKRVIRLLEKAKDDPELVERIYERAKRDLAGVRAYAEEVLKRAEEAGDEETKAAAKELLKEIDKAKKEIDAAYKKVMA,0.128
5,usp_38_diff_out_18_14_299 (protein) SAELAEAKAANLKLLKTDVKEDTERVIKLLKKNKNDPERVKRIYDRAKRNLAGVRTYAEEVLEEAKAAGDAATAAAAQELLKTIDEEEKKIEEEYKKVMA,-0.444
6,usp_38_diff_out_18_14_281 (protein) SEELSKALLSNLESLKKDVEEDTERVLRLLEKNKDDPERVKRIVERAERDLAGVIEYAKEVLELAKKNGDEETLKAAKELIKKAEEARKRIEEKAKKVLA,0.189
7,usp_38_diff_out_18_14_301 (protein) SEELAEALRSNLELLKEDVKEDTERVIRLLKKNKNDPERVKDIYERAKRNLAGVREYAEEVLEEAEEAGDEETAEAARELLETIEEERKKIEEEYKKVMA,-0.149
8,usp_38_diff_out_18_14_283 (protein) SEELSKALKSNLESLKEDVKKDTERVLRLLEKRKDDPEQVKRIKERAERNLEGVITYAEEVLKEAEKEGDEEVKKAAKELIEEAKKAREKIEEKVKEVLA,-0.104
9,usp_38_diff_out_18_14_279 (protein) SEELNEALLSNLESLKEDVERDTERVLRLLEANRDDPERVKRIVERAERNLAGVIEFAKEVLKEAEKAGNEELLKAAKELIKRAKEALERIRRKAEEVLA,-0.00242
10,usp_38_diff_out_18_14_308 (protein) AEELAAAKKSNLESLKEEVKKYTERVIELLKKAKDDPERVKRIYERAQRDLEGVRTYAEEVLKEAEAAGDEETKAAAKELLKEIDEAKKKVEKAYKEVMA,-0.392
11,usp_38_diff_out_18_14_292 (protein) SEELSEAEKSVLETLKKDVREDTERTIRLLEKVKDDPERVKRVVERARRNLAGVRAYAEEVKERAEKRGDEETVKAAEELLKEVEKAEERIEKAEEEVLK,0.0826
12,usp_38_diff_out_18_14_293 (protein) DAELSAAERSALATLRTDVAADTARTIALLKRVKDDPERVDRVVERARRNLAGVRAFAEEVLREAEERGDEETVAAARELLAAIDAAEAAVAAAAAAVRA,-0.59
13,usp_38_diff_out_18_14_284 (protein) SAELAAAEKAALEILKTDVKKDTERVIRLLKKAKDDPERVKRIYERAKRNLEGVETYAKEVLERAKKAGDKETKAAAEELLKEIEEAKKKIEEAYKEVMA,0.0553
14,usp_38_diff_out_18_14_291 (protein) SEELSEAEKSALELLKEEVKKDTERTIKLLEKVKDDPERVERIVERANRNLEGVRAYAEAVKKEAEARGDEETVKAAEELLKTIEEARERIEKAYKEVKA,-0.0115
15,usp_38_diff_out_18_14_300 (protein) SAELAEALKSNLEILKEDVKRYTERVIRLLRKNKDDPERVKRIYERAKRDLEGVRKFAEEVLKLAKEEGDEETAKAAEELLKTIEEEEKRIEEEYKRVMA,-0.852
16,usp_38_diff_out_18_14_295 (protein) SEELSKAEISVLETLTKEVEADTDRTIALLEKVADDPERVKRIVERANRNLAGVRAYAEEVKERAEERGDEETVKKAEELLKKIDEAEARIAAAEAAVRA,0.017
